Some test systems named below: NCI-H23 lung; NCI-H226 lung; NCI-H322M lung; HOP-62 NSCLC; NCI-H460 lung; HOP-92 NSCLC; NCI-H522 lung; A549/ATCC NSCLC; 786-0 renal; COLO 205 colon; DU-145 prostate; K-562 leukemia; MALME-3M melanoma; RXF 393 renal; SF-268 CNS; SF-295 CNS; SF-539 CNS; UACC-257 melanoma; M14 melanoma; MDA-MB-231 breast.
Common to all, as to experiment: NCI-60 one-dose screen, 48 h (100 = growth as untreated, 0 = no growth, -100 = all killed)
Conditions in all cases: 10 µM

Molecules are shown by their SMILES. Compounds without any hit were thinned out: in the full panel of roughly 83,000, 20% have a hit.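 Method: cells in 96-well plates; compound added at one concentration; 48 h incubation; percent growth measured; values under 10 scored active.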 Unmarked numbers belong to inactive results. Activity calls are given as the source filed them.

In the case of `COc1ccccc1NC(=O)C1=C(C)NC(C)=C(C(=O)Nc2ccccc2OC)C1c1cccc([N+](=O)[O-])c1`, the growth was 76.6% with NCI-H23 lung; 74.7% with NCI-H226 lung; 91.2% in the test with NCI-H322M lung; 68.5% in the test on HOP-62 NSCLC; 67.5% in the test on NCI-H460 lung; 56.8% with HOP-92 NSCLC. Moreover, the growth in the test with NCI-H522 lung was 72.4%; with A549/ATCC NSCLC, 67%; in the test on 786-0 renal it was 84.6%; in the test with COLO 205 colon it was 89.3%; in the test with DU-145 prostate, 84.1%; in the test on K-562 leukemia it was 57.3%. Besides, the growth is 84.7% in the test with MALME-3M melanoma; 79.2% with RXF 393 renal; 67% with SF-268 CNS; 49.5% with SF-295 CNS; 75.2% with SF-539 CNS; 92.3% with UACC-257 melanoma. In the test on M14 melanoma, the growth is 76.5%.
Take `C/C(=C\c1cc(Cl)ccc1OCC(=O)O)[N+](=O)[O-]`: the growth in the test on NCI-H23 lung is 96.2%; with NCI-H226 lung it was 108%; in the test on NCI-H322M lung, 118%; in the test on HOP-62 NSCLC, 103%; in the test on NCI-H460 lung, 123%; in the test with HOP-92 NSCLC, 101%. Moreover, the growth was 75.6% in the test with NCI-H522 lung; 92% in the test on A549/ATCC NSCLC; 117% with 786-0 renal; 115% with COLO 205 colon; 108% in the test on DU-145 prostate; 105% with K-562 leukemia. Besides, the growth with MALME-3M melanoma was 127%; in the test on MDA-MB-231 breast, 123%; in the test on RXF 393 renal, 134%; in the test with SF-268 CNS, 103%; with SF-295 CNS, 108%; with SF-539 CNS it was 109%. For the same molecule, the figures for the growth in the test on UACC-257 melanoma and in the test with M14 melanoma were 102% and 103%, respectively.
`CC(=O)CC(=O)N(C)C`: the growth with NCI-H23 lung was 102%; in the test with NCI-H226 lung it was 94.5%; in the test on NCI-H322M lung, 101%; with HOP-62 NSCLC it was 98.8%; with NCI-H460 lung, 104%; with HOP-92 NSCLC it was 81.8%. Also, the growth is 88.5% in the test on NCI-H522 lung; 101% with A549/ATCC NSCLC; 97.8% in the test on 786-0 renal; 115% in the test on COLO 205 colon; 104% in the test on DU-145 prostate; 101% in the test on K-562 leukemia. Moreover, the growth is 98.7% in the test on MALME-3M melanoma; 110% with RXF 393 renal; 101% with SF-268 CNS; 95.8% in the test on SF-295 CNS; 97.6% with SF-539 CNS; 99.3% with UACC-257 melanoma. Also, the growth in the test on M14 melanoma was 107%.
For `COc1ccc(C2OC(N)=C(O)C2=O)cc1OC` (centres undefined), the growth in the test with NCI-H23 lung was 102%; with NCI-H226 lung it was 97.5%; in the test with NCI-H322M lung it was 102%; in the test on HOP-62 NSCLC, 105%; in the test with NCI-H460 lung it was 110%; in the test on HOP-92 NSCLC, 98%. For the same molecule, the growth in the test on NCI-H522 lung is 93.6%; in the test with A549/ATCC NSCLC, 118%; in the test on 786-0 renal it was 101%; with COLO 205 colon, 125%; in the test on DU-145 prostate it was 109%; in the test on K-562 leukemia, 94.6%. For the same molecule, the growth with MALME-3M melanoma was 95.5%; in the test with RXF 393 renal, 110%; in the test with SF-268 CNS it was 101%; with SF-295 CNS, 99.9%; with SF-539 CNS it was 90.9%; with UACC-257 melanoma, 106%. In addition, the growth in the test with M14 melanoma was 111%.
Take `N=c1c(C(=O)OCc2ccccc2)ncc(CCl)n1O`: the growth was 100% in the test with NCI-H23 lung; 92.9% with NCI-H226 lung; 98.6% in the test on NCI-H322M lung; 95.7% in the test on HOP-62 NSCLC; 99.4% in the test on NCI-H460 lung; 97.3% in the test on HOP-92 NSCLC. The growth in the test on NCI-H522 lung is -43.4% (active); in the test on A549/ATCC NSCLC it was 101%; with 786-0 renal, 81.6%; with COLO 205 colon, 116%; in the test on DU-145 prostate it was 102%; in the test with K-562 leukemia, 109%. Besides, the growth in the test with MALME-3M melanoma was 113%; with MDA-MB-231 breast, 95.8%; with RXF 393 renal, 94.9%; in the test with SF-268 CNS it was 94.9%; with SF-295 CNS, 124%; with SF-539 CNS, 104%. In addition, the growth was 81.8% in the test with UACC-257 melanoma and 94.1% in the test with M14 melanoma.
In the case of `C=C1CC/C=C(\C)C(=O)C[C@@H]2[C@@H]1CC2(C)C`, the growth with NCI-H23 lung was 107%; in the test on NCI-H226 lung, 107%; in the test on NCI-H322M lung, 119%; with HOP-62 NSCLC, 119%; in the test with NCI-H460 lung, 107%; in the test on HOP-92 NSCLC, 88.4%. The growth in the test on NCI-H522 lung was 85.3%; in the test on A549/ATCC NSCLC, 109%; in the test with 786-0 renal, 104%; in the test with COLO 205 colon, 110%; in the test with DU-145 prostate, 102%; in the test on K-562 leukemia, 102%. In addition, the growth with MALME-3M melanoma is 103%; in the test on MDA-MB-231 breast, 125%; in the test on RXF 393 renal, 55.1%; in the test on SF-268 CNS, 99.5%; in the test with SF-295 CNS, 108%; in the test with SF-539 CNS, 107%. Further, the values for the growth in the test with UACC-257 melanoma and in the test on M14 melanoma were 111% and 98.3%, respectively.
Consider `c1ccc(Sc2ccccc2)cc1`, for which the growth in the test with NCI-H23 lung was 105%; in the test with NCI-H226 lung, 103%; with NCI-H322M lung, 118%; in the test with HOP-62 NSCLC, 104%; with NCI-H460 lung, 106%; in the test on HOP-92 NSCLC it was 90.9%. In addition, the growth with NCI-H522 lung was 139%; in the test on A549/ATCC NSCLC it was 96.6%; with 786-0 renal it was 113%; with COLO 205 colon it was 115%; in the test with DU-145 prostate, 105%; with K-562 leukemia, 112%. Further, the growth with MALME-3M melanoma was 94.4%; in the test on MDA-MB-231 breast, 109%; in the test on RXF 393 renal, 114%; with SF-268 CNS, 97%; in the test with SF-539 CNS, 103%; in the test with UACC-257 melanoma, 88.3%.
Take `c1c(-c2cc(C3CC3)[nH]n2)n[nH]c1C1CC1`: the growth is 94.3% in the test with NCI-H23 lung; 95.2% in the test on NCI-H226 lung; 94.8% with NCI-H322M lung; 98.6% with HOP-62 NSCLC; 83.4% with NCI-H460 lung; 89% with HOP-92 NSCLC. Moreover, the growth in the test on NCI-H522 lung was 79%; with A549/ATCC NSCLC it was 88.8%; in the test with 786-0 renal, 94.3%; with COLO 205 colon it was 102%; with DU-145 prostate it was 111%; with K-562 leukemia, 70.9%. The growth in the test on MALME-3M melanoma was 92.2%; with RXF 393 renal it was 108%; with SF-268 CNS it was 107%; in the test with SF-295 CNS it was 98%; in the test on SF-539 CNS, 101%; in the test on UACC-257 melanoma, 90.8%. Besides, the growth in the test with M14 melanoma was 98.9%.

The record behind these values is PubChem BioAssay (NCI).
